Results on 14 compounds are retold here after PubChem BioAssay AID489043 (National Center for Advancing Translational Sciences (NCATS), 2010).

Inconclusive results are not listed. Activity calls are given as the source filed them. The call rests on the fitted dose curve; in most records, active means well fitted activation curve with a large enough effect; inconclusive means small, poorly fitted or top-dose-only effect; inactive means flat fitted curve, though single readings scatter.
Potency means the concentration at half of the fitted maximal effect.

Chain of Relaxin receptor 2 (Homo sapiens) (Q8WXD0 whole entry, looked up): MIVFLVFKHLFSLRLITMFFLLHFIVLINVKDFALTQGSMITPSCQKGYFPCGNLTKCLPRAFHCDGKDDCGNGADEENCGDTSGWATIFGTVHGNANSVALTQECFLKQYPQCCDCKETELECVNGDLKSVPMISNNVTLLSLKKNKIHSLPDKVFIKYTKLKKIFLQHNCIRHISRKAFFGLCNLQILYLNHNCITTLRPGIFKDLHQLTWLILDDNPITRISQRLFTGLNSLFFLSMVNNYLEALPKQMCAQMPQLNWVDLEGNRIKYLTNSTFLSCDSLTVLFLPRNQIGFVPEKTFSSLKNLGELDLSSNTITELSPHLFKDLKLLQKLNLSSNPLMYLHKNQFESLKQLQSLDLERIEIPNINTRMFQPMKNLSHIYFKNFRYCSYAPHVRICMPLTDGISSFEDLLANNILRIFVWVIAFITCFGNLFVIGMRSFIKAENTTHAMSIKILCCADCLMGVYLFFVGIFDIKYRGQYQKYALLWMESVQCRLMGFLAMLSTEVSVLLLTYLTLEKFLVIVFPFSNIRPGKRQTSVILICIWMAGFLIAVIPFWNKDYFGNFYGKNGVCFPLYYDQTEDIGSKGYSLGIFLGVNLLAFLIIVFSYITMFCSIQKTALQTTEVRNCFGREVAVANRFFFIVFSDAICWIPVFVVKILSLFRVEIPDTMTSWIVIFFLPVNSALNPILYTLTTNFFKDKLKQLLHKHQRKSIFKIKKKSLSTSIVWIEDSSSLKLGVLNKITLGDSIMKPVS

The assay concerns the target Relaxin receptor 2 (Homo sapiens) (UniProt Q8WXD0). The assay is described as follows: qHTS Assay for Agonists of the Relaxin Receptor RXFP1: RXFP2 Hit Validation. Further: nearly all actives have a fitted effect of over 65% in size. To be noted: HEK293 RXFP2 cAMP TR-FRET, 30 min; series mostly up to 115 µM; activation: at the top concentration. Put shortly:
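Selectivity counter-assay for cAMP accumulation: RXFP2-HEK293 cells given compounds with Ro 20174 for 30 min at 37C, then lysed for TR-FRET cAMP detection. Data scaled to 29 nM porcine relaxin (100%); Hill-equation EC50.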
In general terms: Quantitative high-throughput screening tests each substance at several concentrations.
Take `Cc1noc(NS(=O)(=O)c2ccc(N3Cc4ccccc4C3=O)cc2)c1C`: the Potency is 11.9 µM (active).

For the compound `Cc1cc(C(=O)COC(=O)Cn2cnc3c2c(=O)n(C)c(=O)n3C)c(C)n1C`, the Potency is 15.5 µM (active).

Consider `O=C(O)CCSc1ccc2ccccc2n1`, for which the Potency is 19.4 µM (active).

Take `O=C(Nc1ccccc1C(=O)NCCc1ccccc1)c1ccco1`: the “activation” value was 0.452% [at 125 µM] (inactive).

`CCn1c(=O)c2sccc2n2c(CCCC(=O)NCc3cccnc3)nnc12`: the “activation” value was 27.9% (inactive).

On to `CC(=O)Nc1ccc(NC(=O)CSc2ccc3nnc(-c4ccccn4)n3n2)cc1`, for which the “activation” value was 27% [at 44.7 µM] (inactive).

For `COc1ccc(CCn2c(=N)c(C(=O)NCC3CCCO3)cc3c(=O)n4cccc(C)c4nc32)cc1` (centres undefined), the “activation” value is 22.4% (inactive).

Take `COCCNC(=O)NC(=O)COC(=O)C12CC3CC(CC(NC(C)=O)(C3)C1)C2`: the “activation” value is 4.39% [at 44.7 µM] (inactive).

Regarding `O=C(CN1C(=O)c2cccc3cccc(c23)C1=O)NCCN1CCOCC1`, the “activation” value was 24.4% [at 44.7 µM] (inactive).

Turning to `COC(=O)c1cc(CN2C(=O)c3ccccc3C2=O)c(O)c([N+](=O)[O-])c1`, the Potency was 38.9 µM (active).

For `COc1ccc(CNC(=O)CN2C(=O)NC(C)(c3cccc(Br)c3)C2=O)cc1` (centres undefined), the “activation” value was 0.421% (inactive).

As for `C=C[C@@]1(C)CC(=O)[C@]2(O)[C@@]3(C)[C@@H](O)CCC(C)(C)[C@@H]3[C@H](O)[C@H](OC(C)=O)[C@@]2(C)O1`, the Potency is 0.0488 µM (active).

For `CCOc1ccc(NC(=O)CSc2ccc3nnc(-c4cccnc4)n3n2)cc1`, the Potency is 34.6 µM (active).

For `O=C(Nc1ccccc1C(=O)N1CCNCC1)c1ccco1`, the “activation” value is -3.31% [at 125 µM] (inactive).
